# Results taken from PubChem BioAssay AID651863 (Broad Institute, 2012).
# Entries with a potency or affinity are not part of this list. Unmarked numbers belong to inactive results. Activity calls are given as the source filed them.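 Rule for the calls: active = compounds whose fitted half-maximal cell-killing dose is at most twice the top tested dose; inconclusive = flat curve with 30 to 70 percent signal loss, or poor fit; inactive = the rest.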
# Assay: HEK293T cell cytotoxicity, dose response, cytotoxicity control, luminescence plate reader, powder samples, set 4 (AID 651863)
SMILES,outcome,"activity change, negative = cytotoxicity"
O=C(Oc1cc(CN2C(=O)c3ccccc3C2=O)c2ccccc2[n+]1[O-])c1cccc(Cl)c1,inactive,
O=C1c2ccccc2C(=O)N1C[C@H]1NCCc2ccccc21,inactive,
O=C(O)C1CCCCC1C(=O)NCC1c2ccccc2CCN1C(=O)Cc1ccccc1 (configuration not stated),inactive,
Cc1cc(C)c(S(=O)(=O)Nc2nc(N(C)C)nc3ccccc23)c(C)c1,inactive,
COC(=O)[C@H]1CCCC[C@H]1C(=O)N1CCc2ccccc2[C@H]1CN1C(=O)c2ccccc2C1=O,inactive,
CCOC(=O)C(C(=O)OCC)c1cc(CN2C(=O)c3ccccc3C2=O)c2ccccc2n1,inactive,
O=C(O)/C=C\C(=O)N1CCc2ccccc2C1CN1C(=O)c2ccccc2C1=O (configuration not stated),inactive,
O=C(O)c1ccccc1C(=O)NC[C@@H]1c2ccccc2CCN1C(=O)[C@@H]1CCCC[C@@H]1C(=O)O,inactive,
Cc1ccc(S(=O)(=O)NNc2nc(N3CC(O)CC3C(=O)O)nc3ccccc23)cc1 (configuration not stated),inactive,
COC(=O)CNc1nc(NS(=O)(=O)c2c(C)cc(C)cc2C)c2ccccc2n1,inactive,
O=C(NCCO)c1ccccc1C(=O)NC[C@@H]1c2ccccc2CCN1C(=O)C1CCCCC1C(=O)O (some centres not stated),inactive,
Cc1ccc(S(=O)(=O)Nc2cc(C(C(=O)OC(C)C)C(=O)C(F)(F)F)c(O)c3ccccc23)cc1 (configuration not stated),inactive,
O=C(O)[C@H]1CCCC[C@H]1C(=O)N1CCc2ccccc2[C@H]1CNS(=O)(=O)c1ccc([N+](=O)[O-])cc1,inactive,
Cc1ccccc1S(=O)(=O)Nc1cc(C(C(=O)OC(C)C)C(=O)C(F)(F)F)c(O)c2ccccc12 (configuration not stated),inactive,
O=C(NC[C@@H]1c2ccccc2CCN1C(=O)[C@@H]1CCCC[C@@H]1C(=O)O)c1ccc(CN2CCOCC2)cc1,inactive,
O=C(O)C1CCCCC1C(=O)Nc1ccccc1CN1C(=O)c2ccccc2C1=O (configuration not stated),inactive,

SMILES,outcome,"activity change, negative = cytotoxicity"
NC(=O)[C@H]1CCCC[C@H]1C(=O)N1CCc2ccccc2[C@H]1CN1C(=O)c2ccccc2C1=O,inactive,
Cc1ccc(S(=O)(=O)NC(=O)[C@@H]2c3ccccc3CCN2C(=O)[C@@H]2CCCC[C@@H]2C(=O)O)cc1,inactive,
O=C(O)CCCC(=O)N1CCc2ccccc2C1CN1C(=O)c2ccccc2C1=O (configuration not stated),inactive,
CCOC(=O)Cc1nc(NS(=O)(=O)c2c(C)cc(C)cc2C)c2ccccc2n1,inactive,
Cc1cc(C)c(S(=O)(=O)Nc2cc(C(C(=O)OC(C)C)C(=O)C(F)(F)F)c(O)c3ccccc23)c(C)c1 (configuration not stated),inactive,
O=C1c2ccccc2C(=O)N1C[C@@H]1c2ccccc2CCN1C(=O)C1CCCCC1,inactive,
NC(=O)c1ccccc1C(=O)NC[C@@H]1c2ccccc2CCN1C(=O)[C@@H]1CCCC[C@@H]1C(=O)O,inactive,
Cc1cc(C)c(S(=O)(=O)Nc2nc(C(C(=O)OC(C)C)C(=O)C(F)(F)F)nc3ccccc23)c(C)c1 (configuration not stated),inactive,
O=C(Cc1ccccc1)NC[C@@H]1c2ccccc2CCN1C(=O)[C@@H]1CCCC[C@@H]1C(=O)O,inactive,
O=C(NC[C@@H]1c2ccccc2CCN1C(=O)[C@@H]1CCCC[C@@H]1C(=O)O)c1ccc(CCl)cc1,inactive,
O=C(O)[C@H]1CCCC[C@H]1C(=O)N1CCc2ccccc2[C@H]1CNc1nc(Cl)nc2ccccc12,inactive,
O=C1c2ccccc2C(=O)N1CC1c2ccccc2CCN1C(=O)Cc1ccccc1 (configuration not stated),,0.765% [at 6 µM]
COC(=O)[C@@H]1CCCC[C@@H]1C(=O)N1CCc2ccccc2[C@@H]1CN1C(=O)c2ccccc2C1=O,inactive,
C=CC(=O)NC[C@@H]1c2ccccc2CCN1C(=O)[C@@H]1CCCC[C@@H]1C(=O)O,inactive,
Cc1cc(C)c(S(=O)(=O)Nc2nc(NCCO)nc3ccccc23)c(C)c1,inactive,
O=C(O)c1ccccc1C(=O)N1CCc2ccccc2C1CN1C(=O)c2ccccc2C1=O (configuration not stated),inactive,
